Source: PubChem BioAssay (EPA / NIEHS)
Several values for one entry are separate records, joined by “and”; a condition that tells them apart may be missing. Equal entries are not always repeated. Results filed as inconclusive are left out. The source holds several records for some structures; these can differ, active in one and inactive in another. Activity calls are given as the source filed them. Rule for the calls, unless noted: active = hit-call score of the fitted dose curve at least 0.9, where 1 is the maximum; inactive = score below 0.9.

Tests used:
[1] = ATG_TAL_CIS: Attagene CIS-FACTORIAL HepG2 Assay for human TAL Basal Promoter (AID 2282966); conditions: HepG2 Attagene cis-factorial TAL promoter reporter; actives raise or lower the signal;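 note: background control endpoint measuring basal TAL promoter reporter mRNA not a specific factor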
In short: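 Readout: reporter mRNA, fluorescence by CE. System: HepG2, transient multi-reporter transfection, endogenous TF activity. Exposure: 24 h. Analysis: bidirectional, DMSO-normalized; background control.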

[2] = ATG_TGFb_CIS: Attagene CIS-FACTORIAL HepG2 Assay for human Transforming Growth Factor (TGF) (AID 2282967); conditions: HepG2 Attagene CIS TGFb reporter, mRNA transcription; actives raise or lower the signal
In short: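 Readout: fluorescently labeled reporter cDNA fragments resolved by capillary electrophoresis after RT-PCR. Transfected HepG2 cells dosed for 24 h; endogenous TF activity at TGFB1-linked cis element; gain or loss fitted relative to DMSO.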

[3] = target: X-box-binding protein 1 (Homo sapiens) (UniProt P17861); assay: ATG_Xbp1_CIS: Attagene CIS-FACTORIAL HepG2 Assay for human X-box Binding Protein 1 (XBP1) (AID 2282972); conditions: HepG2 XBP1 cis-element reporter, Attagene multiplex; actives raise or lower the signal
In short: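 HepG2, transient MRTU transfection (cis-promoter driven), 24 h compound exposure. Total RNA → oligo(dT) RT → PCR → 6-FAM labeling → HpaI cut → CE. Bidirectional fit vs DMSO.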

[4] = ATG_GAL4_TRANS: Attagene TRANS-FACTORIAL HepG2 Assay for GAL4 (Internal Marker) (AID 2282976; active = hit-call score of the fitted dose curve at least 0.9, where 1 is the maximum); conditions: HepG2 Attagene TRANS GAL4 internal marker reporter
In short: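 Fluorescence from capillary electrophoresis of labelled RT-PCR products quantifies reporter mRNA induction after 24 h dosing of HepG2 cells carrying transfected GAL4-UAS reporter transcription units. Vehicle DMSO serves as baseline.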

[5] = target: Glucocorticoid receptor (Homo sapiens) (UniProt P04150); assay: ATG_GR_TRANS: Attagene TRANS-FACTORIAL HepG2 Assay for human Glucocorticoid Receptor (GR) (AID 2282978; active = hit-call score of the fitted dose curve at least 0.9, where 1 is the maximum;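 note: activators score as hits since higher reporter transcript over DMSO is fitted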); conditions: HepG2 Attagene TRANS GR reporter, mRNA transcription
In short: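 Fluorescent capillary-electrophoresis quantitation of reporter mRNA is the readout, taken 24 h after dosing human HepG2 cells carrying transiently transfected GAL4-UAS reporter units activated by chimeric NR-GAL4 fusions; activity scored as induction over DMSO.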

[6] = target: Hepatocyte nuclear factor 4-alpha (Homo sapiens) (UniProt P41235); assay: ATG_HNF4a_TRANS: Attagene TRANS-FACTORIAL HepG2 Assay for human Hepatocyte Nuclear Factor 4 alpha (HNF4a) (AID 2282982; active = hit-call score of the fitted dose curve at least 0.9, where 1 is the maximum); conditions: HepG2 HNF4a transactivation reporter, mRNA readout
In short: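 HepG2 cells transiently transfected with HNF4a-Gal4 chimera and GAL4-UAS reporter units, dosed for 24 h. Reporter mRNA measured by RT-PCR, fluorescent primer extension and capillary electrophoresis; gain-of-signal fitted relative to DMSO.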

[7] = ATG_M_06_TRANS: Attagene TRANS-FACTORIAL HepG2 Assay for M06 Transcription Factor (Internal Marker) (AID 2282983; active = hit-call score of the fitted dose curve at least 0.9, where 1 is the maximum); conditions: HepG2 Attagene TRANS M06 internal marker reporter
In short: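 Measured by capillary electrophoresis of fluorescently labelled RT-PCR products, this endpoint reflects reporter mRNA in HepG2 cells harbouring exogenous NR-GAL4 reporter constructs after 24 h exposure, with DMSO as baseline.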

[8] = target: Nuclear receptor subfamily 4 group A member 2 (Homo sapiens) (UniProt P43354); assay: ATG_NURR1_TRANS: Attagene TRANS-FACTORIAL HepG2 Assay for human Nuclear Receptor Related Protein 1 (NURR1) (AID 2282985; active = hit-call score of the fitted dose curve at least 0.9, where 1 is the maximum); conditions: HepG2 Attagene TRANS reporter, mRNA readout
In short: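 HepG2 cells transiently transfected with NURR1-Gal4 chimera and GAL4-UAS reporter units; after 24 hr compound exposure, reporter mRNA quantified by RT-PCR and capillary electrophoresis; gain of signal fitted against DMSO.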

[9] = target: Transcriptional activator Myb (Homo sapiens) (UniProt P10242); assay: ATG_Myb_CIS: Attagene CIS-FACTORIAL HepG2 Assay for human Myeloblastosis (Myb) Proto-Oncogene Transcription Factor (AID 2282986); conditions: HepG2 Attagene CIS-FACTORIAL Myb reporter transcription; actives raise or lower the signal
In short: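 Reporter transcript levels, quantified by fluorescent RT-PCR and capillary electrophoresis, serve as the read-out. Transfected HepG2 cells carrying cis-promoter reporter units are dosed for 24 hours, and curves are fitted bidirectionally against DMSO controls.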

[10] = target: Nuclear respiratory factor 1 (Homo sapiens) (UniProt Q16656); assay: ATG_NRF1_CIS: Attagene CIS-FACTORIAL HepG2 Assay for human Nuclear Respiratory Factor 1 (NRF1) Orphan Gene (AID 2282987); conditions: HepG2 NRF1 cis-element reporter, Attagene multiplex; actives raise or lower the signal
In short: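 Multiplexed cis-reporter assay, HepG2 cells, 24 h treatment. Total RNA → oligo(dT) RT → PCR with reporter-specific primers → 6-FAM primer extension → HpaI cut → CE. Bidirectional fit vs DMSO.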

[11] = ATG_VDRE_CIS: Attagene CIS-FACTORIAL HepG2 Assay for human Vitamin D Receptor Element (VDRE) (AID 2282968); conditions: HepG2 VDRE cis-reporter transcription, actives raise or lower the signal
In short: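 Transiently transfected HepG2 cells carrying cis-regulated reporter transcription units were exposed for 24 h. Reporter mRNA was measured by RT-PCR with fluorescent labelling and capillary electrophoresis, and fitted in both directions against DMSO.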

[12] = ATG_M_19_TRANS: Attagene TRANS-FACTORIAL HepG2 Assay for M19 Transcription Factor (Internal Marker) (AID 2282974; active = hit-call score of the fitted dose curve at least 0.9, where 1 is the maximum); conditions: HepG2 Attagene TRANS-FACTORIAL M19 internal marker reporter
In short: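 Fluorescence of 6-FAM-labelled reporter cDNA fragments, separated by capillary electrophoresis, served as the readout. These derived from HepG2 cells carrying transfected GAL4-UAS reporter units after 24 h dosing, with DMSO as negative control.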

[13] = target: Bile acid receptor (Homo sapiens) (UniProt Q96RI1); assay: ATG_FXR_TRANS: Attagene TRANS-FACTORIAL HepG2 Assay for Farnesoid X Receptor (FXR) (AID 2282979; active = hit-call score of the fitted dose curve at least 0.9, where 1 is the maximum;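 note: hits raise reporter mRNA above DMSO so AC50 marks FXR activation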); conditions: HepG2 Attagene TRANS FXR-GAL4 reporter transcription
In short: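 Chimeric FXR-GAL4 activity in transiently transfected human HepG2 liver cells is scored as induction of reporter mRNA after 24 h of dosing. Detection uses RT-PCR with fluorescent labelling and capillary electrophoresis, with DMSO serving as baseline.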

[14] = ATG_M_32_TRANS: Attagene TRANS-FACTORIAL HepG2 Assay for M32 Transcription Factor (Internal Marker) (AID 2282984; active = hit-call score of the fitted dose curve at least 0.9, where 1 is the maximum); conditions: HepG2 Attagene TRANS M32 internal marker reporter
In short: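 HepG2 cells transiently transfected with GAL4-UAS reporter units, dosed for 24 hours. Reporter mRNA quantified by RT-PCR, 6-FAM labelling, HpaI digestion and capillary electrophoresis; internal-marker signal fitted upward relative to DMSO.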

[15] = target: Oxysterols receptor LXR-alpha (Homo sapiens) (UniProt Q13133); assay: ATG_LXRa_TRANS: Attagene TRANS-FACTORIAL HepG2 Assay for human Liver X Receptor alpha (LXRa) (AID 2282980; active = hit-call score of the fitted dose curve at least 0.9, where 1 is the maximum); conditions: HepG2 Attagene TRANS reporter, LXRa transactivation
In short: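 Transient HepG2 transfectants, 24 h dosing, RT-PCR/CE mRNA reporter quantitation; gain-of-signal vs DMSO.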

[16] = target: Nuclear receptor subfamily 1 group I member 3 (Homo sapiens) (UniProt Q14994); assay: ATG_CAR_TRANS: Attagene TRANS-FACTORIAL HepG2 Assay for human Constitutive Androstane Receptor (CAR) (AID 2282969; active = hit-call score of the fitted dose curve at least 0.9, where 1 is the maximum;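 note: activators raise reporter mRNA above DMSO so AC50 marks induction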); conditions: HepG2 Attagene TRANS-FACTORIAL CAR reporter
In short: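 HepG2 cells transiently transfected with GAL4-UAS reporter units; TRANS format reads activity of exogenous chimeric NR-Gal4 protein. After 24 h dosing, reporter mRNA quantified by RT-PCR, 6-FAM labelling and capillary electrophoresis; gain of signal fitted against DMSO.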

[17] = target: Estrogen-related receptor gamma (Homo sapiens) (UniProt P62508); assay: ATG_ERRg_TRANS: Attagene TRANS-FACTORIAL HepG2 Assay for human Estrogen-Related Receptor gamma (ERRg) (AID 2282977; active = hit-call score of the fitted dose curve at least 0.9, where 1 is the maximum;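 note: hits increase reporter signal over DMSO so potencies reflect activators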); conditions: HepG2 Attagene TRANS reporter, ERRg transactivation
In short: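 Transfect HepG2 with multiple GAL4-UAS reporter transcription units; dose chemicals 24 h; isolate RNA, reverse-transcribe with oligo(dT), PCR-amplify, label with 6-FAM, digest with HpaI; size fragments by capillary electrophoresis. DMSO serves as negative control.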

Measured: AC50

Sequence of X-box-binding protein 1 (Homo sapiens) (P17861 whole entry, looked up): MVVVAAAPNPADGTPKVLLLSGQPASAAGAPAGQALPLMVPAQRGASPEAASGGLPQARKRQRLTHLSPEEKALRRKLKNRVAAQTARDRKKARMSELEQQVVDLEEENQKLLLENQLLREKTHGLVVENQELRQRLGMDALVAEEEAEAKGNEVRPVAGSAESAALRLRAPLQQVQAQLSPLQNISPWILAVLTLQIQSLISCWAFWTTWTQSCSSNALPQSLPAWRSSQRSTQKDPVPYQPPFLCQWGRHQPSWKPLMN
Sequence of Hepatocyte nuclear factor 4-alpha (Homo sapiens) (P41235 whole entry, looked up, the tested form may be a part): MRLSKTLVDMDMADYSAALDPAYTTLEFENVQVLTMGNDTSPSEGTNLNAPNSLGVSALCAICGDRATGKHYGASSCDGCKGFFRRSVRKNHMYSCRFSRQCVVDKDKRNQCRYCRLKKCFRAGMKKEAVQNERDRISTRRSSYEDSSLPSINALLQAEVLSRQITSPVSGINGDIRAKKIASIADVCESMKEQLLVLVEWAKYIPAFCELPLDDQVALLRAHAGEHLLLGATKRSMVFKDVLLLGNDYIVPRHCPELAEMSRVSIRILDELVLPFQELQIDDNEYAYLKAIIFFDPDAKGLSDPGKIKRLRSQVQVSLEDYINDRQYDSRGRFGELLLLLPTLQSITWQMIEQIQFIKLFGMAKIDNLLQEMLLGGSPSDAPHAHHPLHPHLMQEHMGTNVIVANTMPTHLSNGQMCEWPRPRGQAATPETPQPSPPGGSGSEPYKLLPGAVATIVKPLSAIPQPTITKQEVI
Sequence of Nuclear receptor subfamily 4 group A member 2 (Homo sapiens) (P43354 whole entry, looked up, the tested form may be a part): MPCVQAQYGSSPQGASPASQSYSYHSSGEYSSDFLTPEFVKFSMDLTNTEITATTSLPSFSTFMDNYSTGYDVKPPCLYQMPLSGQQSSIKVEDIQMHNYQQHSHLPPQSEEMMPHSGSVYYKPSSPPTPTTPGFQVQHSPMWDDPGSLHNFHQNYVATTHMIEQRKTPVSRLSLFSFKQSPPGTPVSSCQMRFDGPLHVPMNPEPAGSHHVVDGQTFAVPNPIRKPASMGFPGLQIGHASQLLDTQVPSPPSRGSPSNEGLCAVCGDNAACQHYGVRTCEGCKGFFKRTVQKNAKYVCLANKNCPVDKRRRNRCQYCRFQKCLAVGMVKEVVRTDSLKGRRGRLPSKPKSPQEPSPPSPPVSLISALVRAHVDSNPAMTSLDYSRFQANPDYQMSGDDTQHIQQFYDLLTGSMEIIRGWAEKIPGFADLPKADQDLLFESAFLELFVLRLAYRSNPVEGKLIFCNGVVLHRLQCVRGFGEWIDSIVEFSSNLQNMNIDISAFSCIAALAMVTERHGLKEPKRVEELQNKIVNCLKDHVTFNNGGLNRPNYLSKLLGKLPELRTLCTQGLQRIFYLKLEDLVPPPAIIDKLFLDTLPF
Sequence of Transcriptional activator Myb (Homo sapiens) (P10242 whole entry, looked up): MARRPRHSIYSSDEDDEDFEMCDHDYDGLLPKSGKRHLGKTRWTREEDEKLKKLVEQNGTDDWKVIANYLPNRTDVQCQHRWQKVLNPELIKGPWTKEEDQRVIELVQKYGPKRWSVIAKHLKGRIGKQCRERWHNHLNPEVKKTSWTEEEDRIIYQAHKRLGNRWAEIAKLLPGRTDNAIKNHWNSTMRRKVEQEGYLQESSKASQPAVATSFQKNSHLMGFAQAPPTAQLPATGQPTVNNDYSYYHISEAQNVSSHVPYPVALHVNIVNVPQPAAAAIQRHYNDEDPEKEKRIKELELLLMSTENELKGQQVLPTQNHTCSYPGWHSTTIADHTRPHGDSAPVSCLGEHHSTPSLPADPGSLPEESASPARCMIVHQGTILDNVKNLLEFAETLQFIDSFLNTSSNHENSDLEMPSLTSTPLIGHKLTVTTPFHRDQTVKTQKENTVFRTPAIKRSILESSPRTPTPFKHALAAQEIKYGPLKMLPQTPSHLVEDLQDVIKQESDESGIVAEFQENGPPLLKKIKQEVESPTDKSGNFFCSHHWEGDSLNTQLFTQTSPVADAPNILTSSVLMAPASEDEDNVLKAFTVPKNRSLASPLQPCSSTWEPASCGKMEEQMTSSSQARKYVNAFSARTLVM
Sequence of Nuclear respiratory factor 1 (Homo sapiens) (Q16656 whole entry, looked up): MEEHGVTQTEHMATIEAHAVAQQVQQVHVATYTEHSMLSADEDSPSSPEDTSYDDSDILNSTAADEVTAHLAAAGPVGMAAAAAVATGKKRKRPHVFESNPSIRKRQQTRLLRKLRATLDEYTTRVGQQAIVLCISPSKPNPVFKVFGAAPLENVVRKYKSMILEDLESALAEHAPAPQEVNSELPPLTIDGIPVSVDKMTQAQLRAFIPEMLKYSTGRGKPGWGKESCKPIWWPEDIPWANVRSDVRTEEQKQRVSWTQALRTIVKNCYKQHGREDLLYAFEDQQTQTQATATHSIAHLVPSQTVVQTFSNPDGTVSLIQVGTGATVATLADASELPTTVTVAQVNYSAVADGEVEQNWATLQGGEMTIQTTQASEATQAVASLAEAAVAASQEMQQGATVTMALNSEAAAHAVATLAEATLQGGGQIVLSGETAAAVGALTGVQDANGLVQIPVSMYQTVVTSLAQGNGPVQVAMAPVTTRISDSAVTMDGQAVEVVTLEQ
Sequence of Glucocorticoid receptor (Homo sapiens) (P04150 whole entry, looked up, the tested form may be a part): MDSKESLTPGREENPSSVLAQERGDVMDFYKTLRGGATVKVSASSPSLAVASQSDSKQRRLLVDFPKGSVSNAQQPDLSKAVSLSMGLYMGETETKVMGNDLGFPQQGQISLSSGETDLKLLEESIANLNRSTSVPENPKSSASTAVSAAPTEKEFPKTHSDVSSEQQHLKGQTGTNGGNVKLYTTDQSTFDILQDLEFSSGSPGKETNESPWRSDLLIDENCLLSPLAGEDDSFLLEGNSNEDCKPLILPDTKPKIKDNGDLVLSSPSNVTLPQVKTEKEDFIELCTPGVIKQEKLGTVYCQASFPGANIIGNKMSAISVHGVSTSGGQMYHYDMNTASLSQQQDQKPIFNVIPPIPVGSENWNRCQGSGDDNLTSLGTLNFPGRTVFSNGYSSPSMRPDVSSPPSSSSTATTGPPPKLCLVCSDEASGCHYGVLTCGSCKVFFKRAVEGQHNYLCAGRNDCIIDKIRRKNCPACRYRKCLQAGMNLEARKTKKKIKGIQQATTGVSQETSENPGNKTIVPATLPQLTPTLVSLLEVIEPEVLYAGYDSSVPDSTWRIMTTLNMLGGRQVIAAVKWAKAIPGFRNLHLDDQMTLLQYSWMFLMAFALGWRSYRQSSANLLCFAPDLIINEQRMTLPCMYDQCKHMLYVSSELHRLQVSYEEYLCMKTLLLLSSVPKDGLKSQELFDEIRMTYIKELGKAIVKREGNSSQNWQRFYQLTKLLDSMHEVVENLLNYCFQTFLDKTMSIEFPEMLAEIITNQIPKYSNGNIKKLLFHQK
Sequence of Oxysterols receptor LXR-alpha (Homo sapiens) (Q13133 whole entry, looked up): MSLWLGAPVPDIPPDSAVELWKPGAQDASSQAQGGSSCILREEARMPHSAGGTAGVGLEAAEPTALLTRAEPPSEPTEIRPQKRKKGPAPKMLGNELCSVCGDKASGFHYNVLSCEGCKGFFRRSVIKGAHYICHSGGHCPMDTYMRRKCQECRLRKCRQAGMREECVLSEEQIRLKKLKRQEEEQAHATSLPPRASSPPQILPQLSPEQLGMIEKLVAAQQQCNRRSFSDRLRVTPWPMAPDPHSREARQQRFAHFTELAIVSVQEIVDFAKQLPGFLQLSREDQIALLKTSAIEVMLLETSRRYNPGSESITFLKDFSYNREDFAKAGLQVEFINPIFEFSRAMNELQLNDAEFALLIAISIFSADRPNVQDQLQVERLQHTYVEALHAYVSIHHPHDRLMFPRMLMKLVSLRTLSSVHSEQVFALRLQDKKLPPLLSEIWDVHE
Sequence of Bile acid receptor (Homo sapiens) (Q96RI1 whole entry, looked up, the tested form may be a part): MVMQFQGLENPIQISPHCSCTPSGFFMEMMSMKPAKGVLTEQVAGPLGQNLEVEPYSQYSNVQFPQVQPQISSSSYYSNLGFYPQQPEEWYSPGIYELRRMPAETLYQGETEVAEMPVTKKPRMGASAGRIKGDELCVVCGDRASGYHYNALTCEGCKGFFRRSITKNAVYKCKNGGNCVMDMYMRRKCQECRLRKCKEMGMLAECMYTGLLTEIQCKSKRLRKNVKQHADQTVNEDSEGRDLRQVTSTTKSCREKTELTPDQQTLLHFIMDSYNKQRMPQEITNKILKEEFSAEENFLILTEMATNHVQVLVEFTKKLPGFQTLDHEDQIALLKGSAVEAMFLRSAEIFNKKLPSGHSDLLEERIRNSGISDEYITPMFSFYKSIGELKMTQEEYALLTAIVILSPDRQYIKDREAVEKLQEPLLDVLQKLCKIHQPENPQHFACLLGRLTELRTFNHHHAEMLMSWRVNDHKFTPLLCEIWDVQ
Sequence of Nuclear receptor subfamily 1 group I member 3 (Homo sapiens) (Q14994 whole entry, looked up, the tested form may be a part): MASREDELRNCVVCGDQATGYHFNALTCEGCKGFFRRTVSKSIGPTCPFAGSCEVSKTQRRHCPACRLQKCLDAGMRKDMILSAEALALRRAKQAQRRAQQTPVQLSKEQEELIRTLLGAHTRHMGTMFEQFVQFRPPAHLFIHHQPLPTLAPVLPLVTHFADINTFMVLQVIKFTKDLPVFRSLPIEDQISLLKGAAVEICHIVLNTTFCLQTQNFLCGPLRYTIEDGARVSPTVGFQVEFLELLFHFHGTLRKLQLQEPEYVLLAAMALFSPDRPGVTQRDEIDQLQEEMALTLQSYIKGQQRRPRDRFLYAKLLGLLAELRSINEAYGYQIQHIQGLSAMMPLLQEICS
Sequence of Estrogen-related receptor gamma (Homo sapiens) (P62508 whole entry, looked up, the tested form may be a part): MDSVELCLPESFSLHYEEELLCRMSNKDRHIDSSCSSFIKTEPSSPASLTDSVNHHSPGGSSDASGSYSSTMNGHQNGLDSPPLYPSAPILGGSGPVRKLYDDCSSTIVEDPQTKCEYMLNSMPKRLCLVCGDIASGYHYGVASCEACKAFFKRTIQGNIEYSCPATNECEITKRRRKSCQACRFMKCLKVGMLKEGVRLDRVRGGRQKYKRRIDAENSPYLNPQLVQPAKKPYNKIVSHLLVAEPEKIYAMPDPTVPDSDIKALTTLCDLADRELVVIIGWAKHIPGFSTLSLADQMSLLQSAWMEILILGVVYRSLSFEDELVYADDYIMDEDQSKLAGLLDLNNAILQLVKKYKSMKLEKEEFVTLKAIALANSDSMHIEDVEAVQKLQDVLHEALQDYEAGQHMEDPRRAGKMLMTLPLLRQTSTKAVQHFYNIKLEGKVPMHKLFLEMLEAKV

[As]#[In]
not listed: [11] | [12] | [13] | [14] | [15] | [16] | [17]
inactive: all other assays above

N#CC(Br)(Br)C(N)=O
inactive: [1] | [2] | [11] | [3] | [12] | [7] | [8] | [9] | [10]

ClCCOCCCl
inactive: [1] | [2] | [3] | [12] | [13] | [14] | [8] | [9] | [10]

Cc1ccc(N)c(N)c1
inactive: [1] | [2] | [11] | [3] | [7] | [9] | [10]

C[N+](C)(C)CC1CO1 (stereo not drawn)
inactive: [1] | [2] | [3] | [12] | [14] | [9] | [10]

C[C@]12C=CC3=C4CCC(=O)C=C4CC[C@H]3[C@@H]1CC[C@@H]2O
active: [3] 134 µM and 10.7 µM
inactive: [1] | [2] | [3] | [12] | [13] | [15] | [6] | [7] | [14] | [8] | [9] | [10]

CCN(CC)N=O
inactive: [1] | [2] | [11] | [3] | [15] | [7] | [9] | [10]

Clc1ccccc1Cl
inactive: [1] | [2] | [11] | [3] | [5] | [6] | [7] | [9] | [10]

Cc1ccc(N)cc1
not listed: [4] | [5] | [6] | [7] | [11] | [13] | [15]
inactive: all other assays above

CN(C)[C@@H]1C(=O)C(C(N)=O)=C(O)[C@@]2(O)C(=O)C3=C(O)c4c(O)cccc4[C@@](C)(O)[C@H]3C[C@@H]12
inactive: [1] | [2] | [3] | [12] | [13] | [15] | [9] | [10]

CCN(CC)CCO
inactive: [1] | [2] | [3] | [7] | [8] | [9] | [10]

CC(C)(C)OOC(=O)c1ccccc1
active: [3] 150 µM | [9] 153 µM
inactive: [1] | [2] | [11] | [7] | [10]

CCC(C)c1ccc(O)cc1 (stereo not drawn)
active: [3] 51.8 µM
not listed: [6] | [11] | [15]
inactive: all other assays above
